This is a sample that favours compounds with a hit; in the whole collection about 6% have one here.
D1 antag – Antagonist of Human D 1 Dopamine Receptor: qHTS. AID 504652, 2011. activity change, negative = inhibition, % at 10 µM. D(1A) dopamine receptor (Homo sapiens), P21728. 3.2% of 360,000 active. HEK293 TREx D1 cells, calcium flux, dopamine EC80; stronger effect = lower value; in the data active = activity change below about -30%; note: % is set by controls: 0 for no effect and ±100 for the full control effect
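Using tetracycline-induced force-coupled D1 Hek293 cells and a calcium dye, signals were followed for 180 s after compound, then for 180 s after EC80 dopamine, to detect inhibitors.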
D1 potentiator – Potentiators of Human D1 Dopamine Receptor: qHTS. D(1A) dopamine receptor (Homo sapiens), P21728. HEK293 TREx D1 cells, calcium flux, dopamine EC20 potentiation. potentiation, % at 10 µM. 0.036% of 360,000 active. AID 504651, 2011; in the data active = potentiation above about 30%; note: 0% is about no effect
D1 ag – Allosteric Agonists of the Human D1 Dopamine Receptor: qHTS | HEK293 T-REx D1 cells, calcium flux, agonist mode | AID 504660, 2011 | activation, % at 2 µM | 1% of 360,000 active; in the data active = activation above about 30%; note: 0% is about no effect
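Inducible HEK293 T-REx D1 cells, force-coupled to calcium signalling, were plated at 4000 cells/well with tetracycline and held overnight at 30 C. After no-wash calcium dye loading, compound-evoked calcium rise over 180 s flagged agonists.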
D3 ag – qHTS of D3 Dopamine Receptor Agonist: qHTS; D(3) dopamine receptor (Homo sapiens), P35462; D3R DiscoveRx beta-arrestin cells, luminescence, 90 min; max activation, %; 0.58% of 410,000 active; AID 652048, 2013; in the data active = max activation above about 30%; note: 0% is about no effect
Target sequence (P35462 whole entry, looked up): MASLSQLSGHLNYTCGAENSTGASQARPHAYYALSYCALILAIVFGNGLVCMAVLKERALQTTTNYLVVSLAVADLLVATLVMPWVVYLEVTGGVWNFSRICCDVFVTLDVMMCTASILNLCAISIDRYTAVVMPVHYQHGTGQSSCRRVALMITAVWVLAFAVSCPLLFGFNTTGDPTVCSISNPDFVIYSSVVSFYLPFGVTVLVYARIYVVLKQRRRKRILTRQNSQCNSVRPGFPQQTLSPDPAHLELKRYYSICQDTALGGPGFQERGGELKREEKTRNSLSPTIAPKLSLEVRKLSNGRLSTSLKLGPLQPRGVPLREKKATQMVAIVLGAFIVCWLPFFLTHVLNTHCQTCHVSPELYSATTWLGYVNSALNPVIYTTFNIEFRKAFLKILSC
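Agonist-mode cell screen: cells plated at 1500/well and incubated overnight at 37 °C, then exposed to library compounds for 90 min at 37 °C. Detection reagent was added for 30–60 min at room temperature, and luminescence was read.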
D3 antag – qHTS of D3 Dopamine Receptor Antagonist: qHTS | 2.5% of 360,000 active | D(3) dopamine receptor (Homo sapiens), P35462 | max response, negative = inhibition, % | D3R cells, DiscoveRx beta-arrestin luminescence, antagonist mode; stronger effect = lower value; in the data active = max response below about -50%; note: % is set by controls: 0 for no effect and ±100 for the full control effect
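Cells plated overnight at 1500 cells/well, then exposed to library compounds with dopamine controls for 90 minutes at 37 degrees C. DiscoveRx reagent added for 30–60 minutes at room temperature; luminescence read, quantitative HTS format.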
The depositor's hits bear a star; ? = inconclusive; · = no result shown.

SMILES	D1 antag	D1 potentiator	D1 ag	D3 ag	D3 antag
CCOc1ccc(-c2cc3c(=O)n(Cc4nc(-c5ccc(OC(C)C)cc5)oc4C)ccn3n2)cc1Cl	-36.1*	-0.1	1.6	-11.1	·
CCOc1ccc(NC(=O)c2ccc(NC(=O)c3ccc(CN4CCOCC4)cc3)cc2)cc1	-33.7*	-3.5	3.4	3.3	0.9
CC1(c2ccc3noc(-c4ccccc4)c3c2)OCCO1	-20.8	-3.4	1.1	1.7	8.9
Cc1ccc(-c2csc(NC(=O)CSc3nc4ccccc4o3)n2)cc1	-35.1*	-4.2	4.1	2.6	13.6
CCc1c(C2(O)CCCCC2)[nH]c2cc(C(F)(F)F)ccc12	12.0	-0.2	31.6*	-24.5	-8.3
C#CCn1cnc2c(cnn2-c2ccc(F)cc2)c1=O	9.4	-1.9	5.1	3.6	·
CCCS(=O)(=O)N1CCN(C(=O)COc2ccccc2)CC1	10.2	-7.5	-0.6	34.1*	-19.9
Cc1cc(Cl)ccc1NC(=O)c1cccc(NC(=O)N2CCSc3ncccc32)c1	-48.7*	-3.1	4.3	2.5	·
CC(C)(C)C1CCc2nc(NC(=O)Cc3ccccc3)sc2C1 (configuration not stated)	8.1	3.3	3.8	2.9	·
O=C(O)CCc1ccc(-c2ccccc2)n1CC(=O)Nc1cccc(C(F)(F)F)c1	-65.3*	-8.9	1.0	-1.0	13.5
CCOCC(=O)Nc1cccc(OC)c1	2.0	-0.9	1.4	-2.4	?
COC(=O)C1=C(C)NC(C)=C(C(=O)OCCCN2CCC(c3ccccc3)(c3ccccc3)CC2)C1c1cccc([N+](=O)[O-])c1 (configuration not stated)	·	·	·	19.6	·
CCOC(=O)c1c(C)[nH]c(CCC(=O)Nc2ccc(Cl)cc2C)c1C	-28.6	-3.0	1.7	4.2	·
Cc1cc(C)cc(N(C(=O)c2ccc(Br)o2)C2C=CS(=O)(=O)C2)c1 (configuration not stated)	2.3	-2.1	0.4	-4.0	-5.1
CCOC(=O)N1CCC(N2CCN(S(=O)(=O)c3ccc(OC)cc3)CC2)CC1	-35.8*	-4.0	13.2	10.9	12.3
CCN(CC)C(=O)c1cccnc1	·	·	·	1.7	·
Cc1nc2nc(C)c(CCC(=O)NC(C)c3ccc4c(c3)OCCO4)c(C)n2n1 (configuration not stated)	-47.6*	-7.9	5.6	1.7	-8.9
Cc1c(CC(=O)N2CCC(C(N)=O)CC2)c(=O)oc2cc3c(cc12)CCC1(CCCCC1)O3	-6.0	-2.0	1.9	45.0*	73.7
Cc1cc(C)cc(NS(=O)(=O)c2ccc(NC(=S)NC(=O)c3cccs3)cc2)c1	-28.8	-6.0	7.3	-18.3	-84.0*
CN(C)c1cccc(-c2cc(Nc3ccc(C(C)(C)C)cc3)ncn2)c1	·	·	·	2.0	-54.6*
NC(=O)c1cccc(Nc2nc(C(N)COCc3ccccc3)cs2)n1 (configuration not stated)	·	·	·	-2.3	-64.6*
CCN1CCC[C@H]1CNC(=O)c1c(OC)ccc(Br)c1OC	34.4	-1.2	-1.4	-78.8	-54.8*
CCOC(=O)Cn1c(=O)n(CC2CCCO2)c2nc(-c3c(F)cccc3Cl)nc(C(N)=O)c21 (configuration not stated)	0.7	0.7	2.0	7.2	·
Cc1ccc(CN2CCC(C(=O)Nc3cccc(-c4cccc(F)c4)c3)CC2)o1	2.3	-0.6	1.9	-3.4	0.1
Cc1ccccc1C(=O)NNC(=S)NC(=O)c1ccccc1	-37.3*	-0.7	279.3*	-4.9	-10.1
CCCCNC(=O)C[C@@H]1C[C@@]2(C(=O)OC)CC(C)(C)CC=C2N(CCc2ccc(OC)c(OC)c2)C1=O	·	·	·	-2.6	4.8
CC(=O)Nc1ccc(NC(=O)COc2ccc3c(c2)CCC3)cc1	-35.3*	4.8	1.7	-1.0	-7.9
Cc1ccc(C(=O)NNC(=S)NC(=O)c2ccccc2)cc1	·	·	·	-6.0	-20.8
COc1ccc2nc(NC(=O)CN3CCN(C)CC3)sc2c1	-5.4	-1.2	3.0	3.1	-59.0*
